Hits are enriched below; roughly 18% of the tested compounds scored in any of these assays.
TDP1 block – TDP1 (human) enzyme inhibition; Q9NUW8; recombinant TDP1, AlphaScreen DNA substrate cleavage; Potency, µM (top dose mostly 130 µM), most hits filed as inhibitors; actives 0.28% (n = 350,000); note: nearly all actives have a fitted effect of over 40% in size
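Here, a 5' biotin and 3' phosphotyrosine-FITC DNA oligonucleotide reports Tdp1 activity: intact substrate bridges AlphaScreen beads, while cleavage leaves a 3' phosphate and drops signal. All incubations at room temperature.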
DT40 TDP1 CPT – growth inhibition of DT40 Tdp1-/-;hTDP1 cells with camptothecin (screen for TDP1 inhibitors) | chicken DT40 Tdp1-/-;hTDP1 cells + 20 nM CPT, ATP luminescence, 48 h | Potency, µM (top dose mostly 46.2 µM), actives largely listed as inhibitors | actives 12% (n = 420,000) | AID 686979; note: nearly all actives have a fitted effect of over 55% in size
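Chicken DT40 Tdp1-/- cells complemented with human TDP1, 400 cells/well, exposed to compounds plus 20 nM camptothecin for at least 48 h at 37 C; viability read as ATP content by CellTiter-Glo luminescence.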
IL-1B inflam inh – inflammasome signaling inhibition, IL-1 beta readout. AID 743279. activity change, % at 57.5 µM. THP-1 LPS/ATP IL-1B secretion, AlphaLISA, 16 h; hits give low values. actives 4.7% (n = 360,000); in the data active = activity change below about -50%; inconclusive = mostly about -30% to -49%
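THP-1 cells pretreated 1 hr with compounds (up to 57.5 uM final), then stimulated with LPS (250 ng/mL final) plus ATP (1.25 mM final); secreted IL-1B measured by AlphaLISA after 16 hr, decreased signal indicating inhibition.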
Six1-Eya2 inh – inhibitors of human Six1/Eya2 interaction. Q15475+O00167. AlphaScreen GST-Six1/His-Eya2 binding, biochemical; hits give low values. AID 651725. activity change, % (concentration not given with the values). actives 0.56% (n = 360,000); in the data active = activity change below about -65%; inconclusive = mostly about -30% to -63%
Target sequence (O00167 whole entry, looked up): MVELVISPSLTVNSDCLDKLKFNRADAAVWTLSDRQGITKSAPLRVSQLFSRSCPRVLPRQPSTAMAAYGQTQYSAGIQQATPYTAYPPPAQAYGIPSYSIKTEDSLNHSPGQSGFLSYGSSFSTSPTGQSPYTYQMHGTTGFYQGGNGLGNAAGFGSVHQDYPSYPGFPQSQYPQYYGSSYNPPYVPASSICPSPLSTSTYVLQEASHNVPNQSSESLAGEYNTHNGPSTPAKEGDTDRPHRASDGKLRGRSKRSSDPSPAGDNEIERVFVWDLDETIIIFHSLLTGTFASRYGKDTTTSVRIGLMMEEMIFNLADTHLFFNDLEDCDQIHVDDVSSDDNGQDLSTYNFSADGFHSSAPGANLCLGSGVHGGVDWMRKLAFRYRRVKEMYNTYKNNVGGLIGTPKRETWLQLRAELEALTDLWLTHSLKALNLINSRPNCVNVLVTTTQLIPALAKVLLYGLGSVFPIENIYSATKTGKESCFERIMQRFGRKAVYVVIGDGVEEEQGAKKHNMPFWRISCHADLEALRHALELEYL
Target sequence (Q15475 whole entry, looked up): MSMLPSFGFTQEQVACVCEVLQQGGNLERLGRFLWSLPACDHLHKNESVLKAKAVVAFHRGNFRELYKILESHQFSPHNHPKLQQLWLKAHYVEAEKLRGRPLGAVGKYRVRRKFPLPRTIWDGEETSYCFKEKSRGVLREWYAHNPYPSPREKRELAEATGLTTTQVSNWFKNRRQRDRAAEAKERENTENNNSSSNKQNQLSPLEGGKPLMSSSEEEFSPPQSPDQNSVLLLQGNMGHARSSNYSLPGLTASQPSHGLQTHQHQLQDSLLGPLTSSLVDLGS
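Six1/Eya2 binding was read as AlphaScreen signal after compounds were pinned into GST-Six1 plus His-tagged Eya2 (5X stock 250/500 nM) in pH 8.0 Tris/NaCl/TCEP buffer, beads added, then incubated 1 h, 37 C, dark.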
CtBP-E1A blk – blocks the CtBP interaction with E1A; AID 651724; AlphaScreen GST-E1A/His-CtBP binding, 1536-well; hits give low values; activity change, % (test concentration not listed); actives 0.49% (n = 340,000); in the data active = activity change below about -65%; inconclusive = mostly about -30% to -63%
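AlphaScreen with 125 nM GST-E1A and 125 nM His-CtBP (5X stocks) in Tris pH 8.0, 300 mM NaCl, BSA, Tween 20, TCEP. Compounds preincubated 2 h at 37 deg C, then glutathione donor/nickel acceptor beads added for 1 h at 37 deg C in dark.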
DT40 TDP1 no CPT – qHTS for Inhibitors of human tyrosyl-DNA phosphodiesterase 1 (TDP1): qHTS in cells in absence of CPT; AID 686978, 2013; actives 15% (n = 420,000); DT40 Tdp1-/- hTDP1 cells, no CPT, ATP luminescence, 48 h; Potency, µM (series often up to 46.2 µM), actives largely listed as inhibitors; note: nearly all actives have a fitted effect of over 55% in size
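Cells were dispensed at 400 per well, compounds added by pin tool, plates incubated ≥48 hr at 37 °C, then CellTiter-Glo added for 30 min at room temperature before luminescence reading. Line: DT40 Tdp1-/- complemented with hTDP1; camptothecin omitted.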
Hits are given with their value; – = inactive; ? = inconclusive; · = no result shown; [ ] = remark or other dose. Unless noted, calls come from the whole dose curve; as a rule, active = well fitted curve in the direction sought with a large enough effect; inconclusive = small, poorly fitted or top-dose-only effect, or another doubt; inactive = no such curve, though single readings can be large; an effect the other way counts as inactive or inconclusive.

SMILES | TDP1 block | DT40 TDP1 CPT | IL-1B inflam inh | Six1-Eya2 inh | CtBP-E1A blk | DT40 TDP1 no CPT
CC1(C(=O)NCC2CC2)Cc2c(-c3cccc(C(F)(F)F)c3)ccnc2O1 (configuration not stated) | · | 5.8µM | – | – | – | 5.8µM
COc1ccccc1CNc1ncnc2cc(OC)c(OC)cc12 | – | 21µM | – | – | · | 23µM
CC(C(=O)Nc1ccc(F)c(F)c1F)N(C)Cc1cccs1 (configuration not stated) | – | ? | – | – | – | –
Cc1ccc(S(=O)(=O)NNc2ccccc2)cc1 | – | – | – | – | – | –
O=c1[nH]nc(Cc2ccc(-c3cccc(Cl)c3)o2)c2ccccc12 | – | 16µM | – | – | – | ?
CC(=O)Nc1ccc(S(=O)(=O)N2CCCC(C(=O)N3CCN(c4ccccc4)CC3)C2)cc1 (configuration not stated) | – | 23.1µM | – | – | – | 20.6µM
Cc1cc(=S)nc(-c2ccccn2)[nH]1 | · | 3.3µM | – | -85 | -69 | 4.6µM
O=C(C=CC(=O)OC1CCCCC1)OC1CCCCC1 | · | – | -88 | – | – | ?
COc1ccc(NC(=O)N(C)C[C@H]2Oc3ccc(NC(=O)Cc4ccccc4)cc3C(=O)N([C@H](C)CO)C[C@@H]2C)cc1 | – | – | – | – | – | –
Cc1sc2ncnc(Sc3ccccc3C(=O)Nc3ccc(Br)cc3)c2c1C | – | 23.1µM | – | – | – | 16.4µM
CCCCC(=O)Nc1ccc(NCc2ccc(C)s2)cc1 | · | ? | – | – | · | 3.7µM
CCCCc1nn2c(=O)cc(COC(=O)c3cccc(OC)c3)nc2s1 | – | ? | · | · | · | –
CCOc1ccc2c(c1)C(C)=CC(C)(C)N2S(=O)(=O)c1ccc(C)cc1 | – | ? | – | – | – | 6.51µM
O=C(c1ccc2c(c1)N(Cc1cccc(Cl)c1)C(=O)c1ccccc1S2(=O)=O)N1CCCCCC1 | – | 18µM | · | · | · | 23µM
O=[N+]([O-])c1ccc(NC(=S)NCCc2ccc(Cl)cc2)cc1 | – | 2.3µM | -55 | – | – | 5.2µM
COc1cccc(CC(=O)NC2CCCN(Cc3ccccc3F)C2)c1 (configuration not stated) | · | – | – | – | – | –
COc1ccc(Cc2c(-c3cccc(Cl)c3)nc3ccc(Cl)cn23)c(C)c1 | · | 26µM | – | – | – | ?
CC(C)Oc1c(N2CCOCC2)c(=O)c1=O | – | – | – | – | – | –
O=[N+]([O-])c1cccc(NC(=S)Nc2nc(-c3ccccc3Cl)cs2)c1 | – | ? | -59.0 | – | – | 18.4µM
CCOC(=O)c1ccc(NC(=O)CSc2nnc(CCc3ccc(C)o3)n2-c2ccccc2)cc1 | – | ? | ? | – | – | ?
COC(=O)c1ccccc1NC(=O)Cn1ccnc1 | – | – | – | – | – | –
O=[N+]([O-])c1ccc(Cl)c(CN2CCN(c3ncccn3)CC2)c1 | · | – | – | – | – | –
CN(C(=O)CSc1nc2ccccc2n1CC(=O)NCc1ccc(F)cc1)c1ccc(F)cc1 | – | ? | · | · | · | ?
O=C(CNC(=O)c1ccccc1O)N/N=C/c1cc(Br)ccc1OC(=O)/C=C/c1ccco1 | – | 7.31µM | – | -85.0 | -95.4 | 4.61µM
CCN(CC)c1ccc(/C=N/NS(=O)(=O)c2ccc(C)c([N+](=O)[O-])c2)cc1 | – | – | – | – | – | ?
SMILES | TDP1 block | DT40 TDP1 CPT | IL-1B inflam inh | Six1-Eya2 inh | CtBP-E1A blk | DT40 TDP1 no CPT
CC(=O)c1c(C)[nH]c(C(=O)Nc2ccc(Cl)c(S(=O)(=O)N(C)C)c2)c1C | – | ? | – | – | · | ?
CC(=O)NC1CC2CCCC(C1)N2C(=O)Nc1ccc(Cl)c(C(F)(F)F)c1 (configuration not stated) | – | – | – | – | – | –
COc1cccc(Oc2ccc(C(F)(F)F)cc2NC(=O)CN2C(=O)NC3(CCCC3)C2=O)c1 | – | 14.6µM | – | – | – | ?
Cc1cc(C)n(-c2nc(C)c(C)c(=O)n2CC(=O)Nc2ccc(Cl)c(Cl)c2)n1 | – | 15µM | · | · | · | 7.3µM
C[C@@H](c1ccccc1)N1Cc2ccccc2Oc2cc(Br)ccc2S1(=O)=O | – | ? | – | – | – | –
CCCn1nc(C(=O)Nc2ccc3nc(N4CCOCC4)sc3c2)ccc1=O | – | 9.2µM | – | – | – | 10µM
COc1ccc(C)cc1NC(=O)Cn1c(=O)oc2cc(S(=O)(=O)N3CCCCC3)ccc21 | – | ? | · | · | · | 15µM
CCOC(=O)c1c(C)[nH]c(C(=O)N2CCc3cc(OC)c(OC)cc3C2)c1C | · | 10µM | -61 | – | – | 16µM
Cc1ccccc1N(CC(=O)NC1CCCCC1)C(=O)c1csnn1 | – | – | – | – | – | –
Cc1ccc(NC(=O)CSc2nc3ccc(NC(=O)c4cccs4)cc3s2)cc1 | – | – | · | · | · | ?
CC(=O)CSc1nc(N)c(C#N)c(-c2cccs2)c1C#N | – | 21µM | – | – | – | 13µM
CN(c1ccccc1)S(=O)(=O)c1cccc(NC(=O)c2cccc(C#N)c2)c1 | – | ? | ? | – | – | 15µM
Cc1ccc(-n2nc(C)c3c(C)cc(=O)n(CC(=O)Nc4ccc(Br)cc4F)c32)cc1 | – | – | · | · | · | –
COc1ccc2c(c1)N(C)/C(=C/c1cccc[n+]1C)S2 | · | 0.26µM | – | – | – | 0.01µM
CC(=O)N1CCCC1c1nc2ccccc2n1Cc1ccccc1Cl (configuration not stated) | – | ? | · | · | · | 18µM
O=c1[nH]c2ccccc2n1Cc1ccc(Cl)cc1 | – | – | – | – | – | ?
CCCn1c2ccccc2c2cnn(CC(=O)NCCc3ccc(OCC)cc3)c(=O)c21 | – | ? | · | · | · | 23.1µM
COC(=O)c1sccc1S(=O)(=O)N1CCN(c2cccc(C)c2C)CC1 | – | ? | · | · | · | 23µM
CC1CCCCN1C(=O)CSc1nc2ncccc2[nH]1 (configuration not stated) | – | – | – | – | · | –
CCn1c(=O)c2c(nc3n2CCCN3Cc2ccccc2)n(C)c1=O | · | – | – | – | · | ?
Cc1ccc(N2/C(=N/c3nc(C)cc(C)n3)NC(=O)CC2C(=O)O)cc1 (configuration not stated) | – | – | – | – | – | –
CC(=O)c1ccc(N2CCN(C(=O)CN(C)S(=O)(=O)c3cnc[nH]3)CC2)cc1 | – | – | – | – | – | –
N#CC1=C(N)Oc2cc(O)ccc2C1c1cccnc1 (configuration not stated) | – | – | – | – | – | –
O=C1CC(c2ccc3ccccc3c2)NN1 (configuration not stated) | – | 26µM | – | – | – | ?
COc1ccc(N(CC(=O)N2CCc3ccccc3C2)S(=O)(=O)c2ccc(C)cc2)cc1Cl | · | ? | · | · | · | 16.4µM

Screens (PubChem)
